Source: PubChem BioAssay (EPA / NIEHS)
Inconclusive results are not listed. Calls of active or inactive are those of the source. The calls were made as follows, unless noted: active = hit-call score of the fitted dose curve at least 0.9, where 1 is the maximum; inactive = score below 0.9.

Experiments:
[1] = ATG_NFI_CIS: Attagene CIS-FACTORIAL HepG2 Assay for human Nuclear Factor I (NFI) (AID 2282989); settings: HepG2 cis-regulatory reporter, NFI response element transcription; actives raise or lower the signal
Outline: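 Transfected HepG2 liver cells, exposed 24 h, supplied total RNA for oligo(dT) reverse transcription and reporter-specific PCR. Labelled, HpaI-cut fragments were sized by capillary electrophoresis; DMSO set the baseline for bidirectional fitting.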

[2] = biological target: Myc proto-oncogene protein (Homo sapiens) (UniProt P01106); experiment: ATG_Myc_CIS: Attagene CIS-FACTORIAL HepG2 Assay for human Myelocytomatosis (Myc) Proto-Oncogene Transcription Factor (AID 2282990); settings: HepG2, Attagene cis-reporter transcription factor activity; actives raise or lower the signal
Myc proto-oncogene protein (Homo sapiens), sequence (P01106 whole entry, looked up, the tested form may be a part): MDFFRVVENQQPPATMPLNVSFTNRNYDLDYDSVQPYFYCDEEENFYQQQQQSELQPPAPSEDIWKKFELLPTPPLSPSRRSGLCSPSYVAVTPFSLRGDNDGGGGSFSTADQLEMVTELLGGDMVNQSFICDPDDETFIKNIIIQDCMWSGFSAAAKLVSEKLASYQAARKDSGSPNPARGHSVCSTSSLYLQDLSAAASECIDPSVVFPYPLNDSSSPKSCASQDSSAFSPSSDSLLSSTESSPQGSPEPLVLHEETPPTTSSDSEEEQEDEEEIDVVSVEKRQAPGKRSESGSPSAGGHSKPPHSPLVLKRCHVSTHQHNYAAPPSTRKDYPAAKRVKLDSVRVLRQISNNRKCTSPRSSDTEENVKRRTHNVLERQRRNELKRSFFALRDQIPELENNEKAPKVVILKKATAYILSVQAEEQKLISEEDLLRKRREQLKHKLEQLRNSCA
Outline: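 Fluorescence intensity of reporter-specific cDNA fragments, separated by capillary electrophoresis, gives the signal. Transfected HepG2 cells carrying cis-promoter reporter constructs are incubated with compound for 24 h; DMSO serves as baseline.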

[3] = ATG_NF_kB_CIS: Attagene CIS-FACTORIAL HepG2 Assay for human Nuclear Factor Kappa B (NF-kB) (AID 2282991); settings: HepG2 Attagene cis-factorial NF-kB reporter mRNA; actives raise or lower the signal
Outline: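 Fluorescence of labelled RT-PCR products separated by capillary electrophoresis gives reporter mRNA levels from transfected HepG2 cells exposed 24 h; values are fitted in both directions relative to DMSO.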

[4] = ATG_NRF2_ARE_CIS: Attagene CIS-FACTORIAL HepG2 Assay for human Nuclear Factor Erythroid 2 Related Factor 2 (NFR2) response to Antioxidant Response Elements (ARE) (AID 2282992); settings: HepG2 Attagene ARE/NRF2 reporter, transcription factor activity; actives raise or lower the signal
Outline: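 Readout: reporter mRNA quantified by RT-PCR plus FAM-labelled primer extension, HpaI digestion and capillary electrophoresis, 24 h after dosing transfected HepG2 cells. Gain or loss of signal is fitted bidirectionally against DMSO baseline.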

[5] = ATG_Oct_MLP_CIS: Attagene CIS-FACTORIAL HepG2 Assay for human Octamer-Binding Transcription Factor (Oct) (AID 2282993); settings: HepG2 Attagene cis-factorial Oct reporter, mRNA; actives raise or lower the signal
Outline: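 Using HepG2 cells bearing transfected cis-reporter constructs, mRNA induction was read after 24 h by fluorescent RT-PCR and capillary electrophoresis, with DMSO defining baseline for gain- or loss-of-signal fits.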

[6] = biological target: Cellular tumor antigen p53 (Homo sapiens) (UniProt P04637); experiment: ATG_p53_CIS: Attagene CIS-FACTORIAL HepG2 Assay for human p53 Transcription Factor (AID 2282994); settings: HepG2 p53 cis-element reporter, Attagene mRNA; actives raise or lower the signal
Cellular tumor antigen p53 (Homo sapiens), sequence (P04637 whole entry, looked up): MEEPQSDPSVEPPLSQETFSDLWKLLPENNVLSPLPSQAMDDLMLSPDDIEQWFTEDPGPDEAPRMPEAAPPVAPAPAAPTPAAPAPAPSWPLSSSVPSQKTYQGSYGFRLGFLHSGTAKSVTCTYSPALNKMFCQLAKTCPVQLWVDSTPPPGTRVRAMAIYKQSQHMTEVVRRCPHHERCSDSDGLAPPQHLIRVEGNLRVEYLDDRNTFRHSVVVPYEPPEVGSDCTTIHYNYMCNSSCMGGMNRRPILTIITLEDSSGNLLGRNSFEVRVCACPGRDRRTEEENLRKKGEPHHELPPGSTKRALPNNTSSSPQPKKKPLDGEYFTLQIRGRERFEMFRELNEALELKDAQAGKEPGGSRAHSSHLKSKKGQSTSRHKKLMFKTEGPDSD
Outline: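 Read-out: reporter mRNA by RT-PCR plus capillary electrophoresis with fluorescence detection. Human HepG2 liver cells carried transfected multi-reporter cis-element constructs, dosed 24 h. Gain or loss of signal fitted bidirectionally against DMSO control.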

[7] = biological target: human Peroxisome Proliferator-activated Receptor alpha (PPARa), PPARA (gene 5465) (UniProt Q07869); experiment: ATG_PPARa_TRANS: Attagene TRANS-FACTORIAL HepG2 Assay for human Peroxisome Proliferator-activated Receptor alpha (PPARa) (AID 2283001; active = hit-call score of the fitted dose curve at least 0.9, where 1 is the maximum;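 as to AC50: potency for gain of reporter signal over DMSO so agonist or activator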)
human Peroxisome Proliferator-activated Receptor alpha (PPARa), PPARA (gene 5465), sequence (Q07869 whole entry, looked up, the tested form may be a part): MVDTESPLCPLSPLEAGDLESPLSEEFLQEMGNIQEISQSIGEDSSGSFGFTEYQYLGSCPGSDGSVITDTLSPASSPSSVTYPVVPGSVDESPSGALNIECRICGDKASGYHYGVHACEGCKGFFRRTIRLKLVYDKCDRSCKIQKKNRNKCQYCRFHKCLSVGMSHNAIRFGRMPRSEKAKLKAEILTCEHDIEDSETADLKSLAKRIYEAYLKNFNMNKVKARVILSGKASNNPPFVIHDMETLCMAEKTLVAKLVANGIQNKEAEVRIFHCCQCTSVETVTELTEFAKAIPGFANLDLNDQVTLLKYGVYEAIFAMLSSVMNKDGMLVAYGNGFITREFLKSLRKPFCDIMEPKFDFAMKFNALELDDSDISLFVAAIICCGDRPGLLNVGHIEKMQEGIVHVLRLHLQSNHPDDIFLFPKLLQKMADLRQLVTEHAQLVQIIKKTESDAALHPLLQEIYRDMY
Outline: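 Transient HepG2 transfection, GAL4-UAS reporters, NR-Gal4 chimeras; 24 h compound exposure. Readout: reporter transcripts by RT-PCR, 6-FAM primer extension, HpaI digest, capillary electrophoresis. Positive direction vs DMSO baseline.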

[8] = biological target: human Peroxisome Proliferator-activated Receptor delta (PPARd), PPARD (gene 5467) (UniProt Q03181); experiment: ATG_PPARd_TRANS: Attagene TRANS-FACTORIAL HepG2 Assay for human Peroxisome Proliferator-activated Receptor delta (PPARd) (AID 2283002; active = hit-call score of the fitted dose curve at least 0.9, where 1 is the maximum)
human Peroxisome Proliferator-activated Receptor delta (PPARd), PPARD (gene 5467), sequence (Q03181 whole entry, looked up, the tested form may be a part): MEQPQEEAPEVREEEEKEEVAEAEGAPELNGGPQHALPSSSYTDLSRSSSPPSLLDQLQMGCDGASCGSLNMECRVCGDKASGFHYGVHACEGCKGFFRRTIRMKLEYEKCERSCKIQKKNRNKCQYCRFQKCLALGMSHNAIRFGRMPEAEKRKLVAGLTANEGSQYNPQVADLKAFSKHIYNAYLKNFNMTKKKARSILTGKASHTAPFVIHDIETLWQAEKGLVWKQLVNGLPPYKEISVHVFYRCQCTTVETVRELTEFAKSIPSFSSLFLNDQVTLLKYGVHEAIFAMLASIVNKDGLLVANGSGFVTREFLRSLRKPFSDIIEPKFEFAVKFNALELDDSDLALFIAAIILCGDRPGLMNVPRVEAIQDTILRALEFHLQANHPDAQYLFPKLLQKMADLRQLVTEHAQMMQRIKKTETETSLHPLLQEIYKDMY
Outline: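 Fluorescence from capillary electrophoresis of labelled RT-PCR reporter fragments gives the signal; DMSO sets baseline. Cells: HepG2 transiently carrying GAL4-UAS reporter units plus chimeric nuclear receptor-Gal4 proteins, exposed to chemicals for 24 h.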

[9] = biological target: Peroxisome proliferator-activated receptor gamma (Homo sapiens) (UniProt P37231); experiment: ATG_PPARg_TRANS: Attagene TRANS-FACTORIAL HepG2 Assay for human Peroxisome Proliferator-activated Receptor-gamma (PPARg) (AID 2283007; active = hit-call score of the fitted dose curve at least 0.9, where 1 is the maximum)
Peroxisome proliferator-activated receptor gamma (Homo sapiens), sequence (P37231 whole entry, looked up): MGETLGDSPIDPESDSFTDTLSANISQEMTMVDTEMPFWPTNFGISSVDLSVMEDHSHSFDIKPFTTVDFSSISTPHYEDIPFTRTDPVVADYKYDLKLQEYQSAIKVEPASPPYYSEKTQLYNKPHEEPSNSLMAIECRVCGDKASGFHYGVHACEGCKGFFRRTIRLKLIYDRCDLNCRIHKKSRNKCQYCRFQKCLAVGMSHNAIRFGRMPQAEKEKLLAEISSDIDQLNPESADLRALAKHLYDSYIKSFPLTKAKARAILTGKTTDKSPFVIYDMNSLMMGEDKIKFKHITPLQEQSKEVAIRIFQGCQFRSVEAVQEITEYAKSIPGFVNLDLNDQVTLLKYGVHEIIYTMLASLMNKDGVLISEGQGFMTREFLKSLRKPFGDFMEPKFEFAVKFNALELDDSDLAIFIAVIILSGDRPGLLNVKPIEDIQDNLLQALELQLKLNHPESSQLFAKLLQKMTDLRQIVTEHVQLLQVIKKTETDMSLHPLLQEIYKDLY
Outline: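 Twenty-four hours after chemical dosing of transiently transfected HepG2 cells, isolated RNA was converted to cDNA, reporter sequences amplified and 6-FAM-labelled, then HpaI-digested and analysed by capillary electrophoresis. Signal increase against DMSO was fitted.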

[10] = biological target: Nuclear receptor subfamily 1 group I member 2 (Homo sapiens) (UniProt O75469); experiment: ATG_PXR_TRANS: Attagene TRANS-FACTORIAL HepG2 Assay for human Pregnane X Receptor (PXR) (AID 2283008; active = hit-call score of the fitted dose curve at least 0.9, where 1 is the maximum)
Nuclear receptor subfamily 1 group I member 2 (Homo sapiens), sequence (O75469 whole entry, looked up, the tested form may be a part): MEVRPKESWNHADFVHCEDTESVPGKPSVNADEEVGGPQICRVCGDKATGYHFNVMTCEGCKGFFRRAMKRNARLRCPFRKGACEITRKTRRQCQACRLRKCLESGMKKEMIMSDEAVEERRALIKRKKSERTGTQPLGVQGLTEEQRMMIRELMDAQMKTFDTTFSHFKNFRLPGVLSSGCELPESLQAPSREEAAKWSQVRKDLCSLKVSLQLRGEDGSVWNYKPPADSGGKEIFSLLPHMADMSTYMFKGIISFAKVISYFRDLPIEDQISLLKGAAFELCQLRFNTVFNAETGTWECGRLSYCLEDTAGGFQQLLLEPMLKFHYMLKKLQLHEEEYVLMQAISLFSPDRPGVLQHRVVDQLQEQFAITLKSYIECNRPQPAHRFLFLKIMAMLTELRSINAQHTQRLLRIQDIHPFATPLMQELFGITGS
Outline: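 Trans-factorial format: exogenous NR-Gal4 fusion activity, not endogenous factor, in transfected human HepG2 liver cells. After 24 h dosing, RNA isolated, reverse-transcribed, amplified and resolved by capillary electrophoresis; induction scored versus DMSO.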

[11] = BSK_3C_TissueFactor: BioMAP Diversity Plus: 3C Assay for Tissue Factor Biomarker Activity (AID 2282997); settings: BioMAP 3C HUVEC, tissue factor biomarker readout; actives raise or lower the signal
Outline: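 After a 24 h chemical exposure of primary human umbilical vein endothelial cells, Tissue Factor levels were quantified by ELISA.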

[12] = BSK_3C_VCAM1: BioMAP Diversity Plus: 3C Assay for Vascular cell adhesion molecule 1 (VCAM1) Biomarker Activity (AID 2282999); settings: BioMAP 3C HUVEC, VCAM1 ELISA, cytokine-stimulated; actives raise or lower the signal
Outline: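 HUVEC primary cells, 24 h compound exposure; VCAM-1 by ELISA; gain/loss of signal fitted bidirectionally vs DMSO baseline.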

[13] = BSK_4H_Eotaxin3: BioMAP Diversity Plus: 4H Assay for Eotaxin 3 Biomarker Activity (AID 2283000); settings: primary human endothelial cells (HUVEC); actives raise or lower the signal
Outline: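 Chemicals were added to human umbilical vein endothelium cultures, and Eotaxin-3 was quantified by ELISA at 24 h. Values were derived by bidirectional fitting with DMSO serving as negative control and activity baseline.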

[14] = read-out: Intercellular Adhesion Molecule 1 (ICAM1), ICAM1 (gene 3383); experiment: BSK_3C_ICAM1: BioMAP Diversity Plus: 3C Assay for Intercellular Adhesion Molecule 1 (ICAM1) Biomarker Activity (AID 2283003); settings: primary human endothelial cells (HUVEC); actives raise or lower the signal
Outline: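 ELISA read-out of ICAM-1; HUVEC (primary human), 3C system, 24 h post-dosing; bidirectional fit vs DMSO baseline.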

[15] = biological target: human RAR-related Orphan Receptor beta (RORb), RORB (gene 6096) (UniProt Q92753); experiment: ATG_RORb_TRANS: Attagene TRANS-FACTORIAL HepG2 Assay for human RAR-related Orphan Receptor beta (RORb) (AID 2283010; active = hit-call score of the fitted dose curve at least 0.9, where 1 is the maximum)
human RAR-related Orphan Receptor beta (RORb), RORB (gene 6096), sequence (Q92753 whole entry, looked up, the tested form may be a part): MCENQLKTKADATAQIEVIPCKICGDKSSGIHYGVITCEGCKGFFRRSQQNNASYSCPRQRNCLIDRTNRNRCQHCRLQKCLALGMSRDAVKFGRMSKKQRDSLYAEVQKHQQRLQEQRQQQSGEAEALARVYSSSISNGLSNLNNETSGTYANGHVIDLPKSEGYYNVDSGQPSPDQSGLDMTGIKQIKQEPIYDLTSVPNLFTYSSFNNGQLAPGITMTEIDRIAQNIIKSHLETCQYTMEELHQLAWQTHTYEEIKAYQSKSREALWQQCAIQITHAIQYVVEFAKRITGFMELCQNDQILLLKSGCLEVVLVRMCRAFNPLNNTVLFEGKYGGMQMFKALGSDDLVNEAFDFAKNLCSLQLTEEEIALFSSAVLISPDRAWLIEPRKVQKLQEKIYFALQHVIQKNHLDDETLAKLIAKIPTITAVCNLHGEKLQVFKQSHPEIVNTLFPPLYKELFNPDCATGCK
Outline: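 HepG2, transient MRTU transfection (GAL4-UAS reporters, exogenous NR-Gal4 chimeras); 24 h compound exposure; total RNA → RT-PCR → 6-FAM primer extension → HpaI digest → CE fluorescence. Positive direction vs DMSO baseline.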

[16] = biological target: human Retinoic Acid Receptor beta (RARb), RARB (gene 5915) (UniProt P10826); experiment: ATG_RARb_TRANS: Attagene TRANS-FACTORIAL HepG2 Assay for human Retinoic Acid Receptor beta (AID 2283004; active = hit-call score of the fitted dose curve at least 0.9, where 1 is the maximum)
human Retinoic Acid Receptor beta (RARb), RARB (gene 5915), sequence (P10826 whole entry, looked up): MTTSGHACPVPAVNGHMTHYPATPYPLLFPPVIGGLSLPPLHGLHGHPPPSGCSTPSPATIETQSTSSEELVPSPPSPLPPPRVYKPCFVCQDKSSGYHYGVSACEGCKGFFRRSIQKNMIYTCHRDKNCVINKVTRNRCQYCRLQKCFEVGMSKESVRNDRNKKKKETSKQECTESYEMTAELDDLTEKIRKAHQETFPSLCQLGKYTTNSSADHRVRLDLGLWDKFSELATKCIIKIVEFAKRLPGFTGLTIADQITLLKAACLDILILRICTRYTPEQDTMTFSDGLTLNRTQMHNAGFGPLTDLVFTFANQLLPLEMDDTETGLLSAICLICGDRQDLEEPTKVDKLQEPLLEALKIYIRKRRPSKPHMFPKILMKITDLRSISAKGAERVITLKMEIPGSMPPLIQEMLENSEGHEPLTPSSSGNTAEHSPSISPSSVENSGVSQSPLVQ
Outline: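 Transient transfection of HepG2 with multiple reporter units → chemical dosing, 24 h → total RNA isolation → RT with oligo(dT) → reporter-specific PCR, 6-FAM primer extension, HpaI digest → capillary electrophoresis. Positive direction vs DMSO control.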

[17] = BSK_3C_uPAR: BioMAP Diversity Plus: 3C Assay for Urokinase-type plasminogen activator receptor (uPAR) Biomarker Activity (AID 2282998); settings: BioMAP 3C HUVEC, uPAR biomarker ELISA; actives raise or lower the signal
Outline: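 In this endothelial cell-based assay, human umbilical vein primary cells were treated with chemicals and harvested at 24 h. uPAR was quantified using ELISA, with gains or losses fitted relative to DMSO controls.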

[18] = biological target: Retinoic acid receptor alpha (Homo sapiens) (UniProt P10276); experiment: ATG_RARa_TRANS: Attagene TRANS-FACTORIAL HepG2 Assay for human Retinoic Acid Receptor alpha (RARa) (AID 2283005; active = hit-call score of the fitted dose curve at least 0.9, where 1 is the maximum)
Retinoic acid receptor alpha (Homo sapiens), sequence (P10276 whole entry, looked up, the tested form may be a part): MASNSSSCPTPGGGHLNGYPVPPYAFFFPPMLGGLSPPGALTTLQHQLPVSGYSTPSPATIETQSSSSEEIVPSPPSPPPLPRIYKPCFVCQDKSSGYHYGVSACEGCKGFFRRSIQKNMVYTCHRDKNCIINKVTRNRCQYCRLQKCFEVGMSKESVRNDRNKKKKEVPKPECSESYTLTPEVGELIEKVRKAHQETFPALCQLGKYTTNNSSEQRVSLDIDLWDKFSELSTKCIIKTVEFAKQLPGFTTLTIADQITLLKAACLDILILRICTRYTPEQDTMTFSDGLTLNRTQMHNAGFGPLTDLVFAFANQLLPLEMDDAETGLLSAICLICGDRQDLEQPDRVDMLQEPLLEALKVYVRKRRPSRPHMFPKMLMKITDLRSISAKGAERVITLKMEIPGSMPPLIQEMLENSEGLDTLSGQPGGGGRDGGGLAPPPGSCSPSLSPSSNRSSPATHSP
Outline: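 HepG2 transiently transfected with multiplex GAL4-UAS reporter units including a human RARa–GAL4 chimera; 24 h compound exposure. Reporter mRNA quantified by RT-PCR, 6-FAM labeling and capillary electrophoresis; gain of signal versus DMSO.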

[19] = BSK_3C_Proliferation: Cell Proliferation Assessment in the BioMAP Diversity Plus: 3C Assay (AID 2283006); settings: primary human endothelial cells (HUVEC);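 as to AC50: potency may reflect either rise or fall in cell number versus DMSO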
Outline: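 HUVEC, sub-confluent; 48 h chemical exposure; 10% TCA fix, 0.1% SRB stain, A560 total protein. Gain or loss of signal fitted both directions vs DMSO control.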

[20] = biological target: human Retinoic Acid Receptor gamma (RARg), RARG (gene 5916) (UniProt P13631); experiment: ATG_RARg_TRANS: Attagene TRANS-FACTORIAL HepG2 Assay for human Retinoic Acid Receptor gamma (RARg) (AID 2283009; active = hit-call score of the fitted dose curve at least 0.9, where 1 is the maximum)
human Retinoic Acid Receptor gamma (RARg), RARG (gene 5916), sequence (P13631 whole entry, looked up, the tested form may be a part): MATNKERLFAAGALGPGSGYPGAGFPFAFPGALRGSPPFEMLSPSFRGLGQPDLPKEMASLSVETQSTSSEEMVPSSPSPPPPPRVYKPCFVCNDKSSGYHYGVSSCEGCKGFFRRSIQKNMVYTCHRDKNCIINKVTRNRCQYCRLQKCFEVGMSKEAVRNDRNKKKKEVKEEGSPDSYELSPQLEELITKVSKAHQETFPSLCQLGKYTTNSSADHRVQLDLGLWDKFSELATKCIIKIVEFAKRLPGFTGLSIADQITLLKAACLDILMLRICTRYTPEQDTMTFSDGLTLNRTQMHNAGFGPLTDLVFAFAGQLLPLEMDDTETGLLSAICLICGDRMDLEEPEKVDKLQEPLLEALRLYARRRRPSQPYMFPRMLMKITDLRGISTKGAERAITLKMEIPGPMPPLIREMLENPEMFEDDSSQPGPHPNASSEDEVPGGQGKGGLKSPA
Outline: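 Readout: reporter transcript levels via RT-PCR, 6-FAM primer-extension labelling, HpaI digestion and capillary electrophoresis. Cells: HepG2 carrying transfected RARg-GAL4 chimera plus UAS reporter set. Dosing 24 h; DMSO negative control.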

Measured: AC50

COP(=O)(OC)O/C(=C\Cl)c1cc(Cl)c(Cl)cc1Cl
inactive: [1] | [3] | [8]
active: [2] 180 µM | [4] 25.8 µM | [5] 27.6 µM | [6] 161 µM | [7] 64800 nM | [9] 10.8 µM | [10] 0.862 µM

CC(C)c1ccc(CO)cc1
inactive: [1] | [2] | [3] | [4] | [5] | [6] | [11] | [12] | [13] | [7] | [8] | [14] | [9] | [10] | [15]

CCc1ccccc1C
inactive: [1] | [2] | [3] | [4] | [5] | [6] | [7] | [8] | [9] | [10]

COc1ccccc1OC
inactive: [1] | [2] | [3] | [4] | [5] | [6] | [7] | [8] | [16] | [9] | [10] | [15]

CC(C)CCCCCCOC(=O)c1ccccc1C(=O)OCCCCCCC(C)C
active: [10] 1.84 µM
inactive: [1] | [2] | [3] | [4] | [5] | [6] | [11] | [12] | [13] | [7] | [8] | [14] | [15]

O=[N+]([O-])c1ccc2c3c(cccc13)CC2
active: [4] 6.63 µM | [17] 20 µM | [9] 22.7 µM | [10] 2.41 µM
inactive: [1] | [2] | [3] | [5] | [6] | [11] | [12] | [13] | [14] | [16] | [18] | [19] | [20]

COc1ccc(C=O)cc1
inactive: [1] | [2] | [3] | [4] | [5] | [6] | [7] | [8] | [9] | [15]

Clc1ccc(COC(Cn2ccnc2)c2ccc(Cl)cc2Cl)cc1 (stereo not drawn)
active: [4] 6.8 µM | [7] 85.3 nM | [9] 4.84 µM | [10] 0.44 µM
inactive: [1] | [2] | [3] | [5] | [6] | [8]

CCN1CCC2(CC1)COc1cc3c(cc12)N(C(=O)c1ccc(-c2ccc(-c4nnc(C)o4)cc2C)cc1)CC3
active: [4] 5.17 µM | [11] 13.2 µM | [17] 9.27 µM | [12] 26.9 µM | [13] 24.1 µM | [14] 29.2 µM | [19] 5.23 µM
inactive: [1] | [2] | [3] | [5] | [6] | [7] | [8] | [16] | [18] | [10] | [20] | [15]

CCNc1nc(NC(C)(C)C)nc(SC)n1
inactive: [1] | [2] | [3] | [4] | [5] | [6] | [11] | [12] | [13] | [8] | [14]
active: [9] 29.5 µM | [10] 2.02 µM

OCc1ccco1
active: [4] 49.6 µM | [9] 39.7 µM
inactive: [1] | [2] | [3] | [5] | [6] | [11] | [17] | [12] | [13] | [14] | [10] | [15]

COc1cc(OC)nc(NC(=O)NS(=O)(=O)c2ncccc2C(=O)N(C)C)n1
active: [10] 100 µM
inactive: [1] | [2] | [3] | [4] | [5] | [6] | [11] | [12] | [13] | [7] | [8] | [14] | [19] | [9] | [15]

ClCCBr
inactive: [1] | [2] | [3] | [4] | [5] | [6] | [7] | [8] | [9] | [10] | [15]

O=c1[nH]c(=O)[nH]c(=O)[nH]1
inactive: [1] | [2] | [3] | [4] | [5] | [6] | [11] | [12] | [13] | [7] | [8] | [14] | [16] | [18] | [19] | [9] | [10] | [15]

C[C@H]1O[C@@H](O[C@H]2[C@@H](O)C[C@H](O[C@H]3[C@@H](O)C[C@H](O[C@H]4CC[C@@]5(C)[C@H](CC[C@@H]6[C@@H]5CC[C@]5(C)[C@@H](C7=CC(=O)OC7)CC[C@]65O)C4)O[C@@H]3C)O[C@@H]2C)C[C@H](O)[C@@H]1O
inactive: [3] | [4] | [6] | [8] | [9] | [15]
active: [1] 171 nM | [2] 23.9 µM | [5] 0.592 µM | [7] 56.4 nM
